Over roughly 68,000 sequences, “fluorescence intensity (a.u.)” has its median near 9,100; the highest 2% begin near 16,000. For the sample, the highest values were picked, then their nearest neighbours and some sequences at random.
These sequences were tested against OsWRKY34 (Oryza sativa, UniProt Q0JBA9 1-250) (assay: protein-binding microarray (RPBM); PBS, 2% BSA, 51.3 ng/ul salmon testes DNA, 50 uM zinc acetate, 200 nM TF, 25 C, 1 h; high values mean tight binding). Settings: protein: recombinant; tags: N-terminal polyhistidine and DsRed monomer fusion (pET32a); label: CyDye5-dUTP incorporated in the synthesized complementary strand; 3' TTTTT single-stranded linker to array surface; dsDNA, one strand shown.
Chain of OsWRKY34 (Q0JBA9 entry or part of it): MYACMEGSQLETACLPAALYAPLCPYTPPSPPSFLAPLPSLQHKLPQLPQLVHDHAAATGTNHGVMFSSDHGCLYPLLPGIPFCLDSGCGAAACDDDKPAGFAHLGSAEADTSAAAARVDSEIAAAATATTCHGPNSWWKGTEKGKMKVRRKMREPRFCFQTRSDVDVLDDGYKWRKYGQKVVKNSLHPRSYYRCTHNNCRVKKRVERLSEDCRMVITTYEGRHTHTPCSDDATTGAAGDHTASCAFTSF
Method in brief: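 The binding signal is fluorescence intensity per array feature (arbitrary units). Readings came from an Axon 4000B scanner after a washed, 2% BSA-blocked, double-stranded custom Agilent array had been incubated for 1 h at 25 °C with 200 nM protein and 50 µM zinc acetate. The protein was a Ni–NTA-purified transcription factor fused N-terminally to polyhistidine and DsRed, expressed in E. coli BL21-CodonPlus.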

Sequence	binding signal
GCCGTTGACTTTTTATCCAACGTTTGATCATTCGTCTTATCGGAGTCACCTAGTGCAG	40800 fluorescence intensity (a.u.)
ATACTGTCATAGGATCTCGAGTACACCTGTTTTACAAGTTCGGAGTCACCTAGTGCAG	8860 fluorescence intensity (a.u.)
CGTTGACTTTTTATCAAATGTTTGACCGTTCGTCTTATTTCGGAGTCACCTAGTGCAG	28900 fluorescence intensity (a.u.)
GTTACTGCACATTGACCATCGCGTTACTGCACCGTTCTGCCGGAGTCACCTAGTGCAG	8940 fluorescence intensity (a.u.)
ATTCTGTTGCGTCATCATGTTCCTGTCTACAGAGCTATACCGGAGTCACCTAGTGCAG	8840 fluorescence intensity (a.u.)
GATGAGTGGTGATTGGTGAAGATATCTGGTGGTTTTGGGACGGAGTCACCTAGTGCAG	8630 fluorescence intensity (a.u.)
CGGCGCGTACGCAGTCCACTACCACCACTTCCGCCGGCGCCGGAGTCACCTAGTGCAG	8450 fluorescence intensity (a.u.)
AGAGGAGGAGAGTGGTGGTGGTGCGAGAGGGAGGGAGATGCGGAGTCACCTAGTGCAG	9230 fluorescence intensity (a.u.)
TTCTTATTCTGTCGGTTGTGTGGTGGCAGGGCAGTTAATTCGGAGTCACCTAGTGCAG	8630 fluorescence intensity (a.u.)
CAAACGTTGGAAAAAAGTCAACGGCGTCATATATTTTAATCGGAGTCACCTAGTGCAG	15800 fluorescence intensity (a.u.)
TAACTGCGTTGACATGTCGCCTTGCTATACTCACATTCTTCGGAGTCACCTAGTGCAG	9470 fluorescence intensity (a.u.)
ACTGTATATCGATGGCCCACTCGGCCCGACCCGTCCCGGCCGGAGTCACCTAGTGCAG	10600 fluorescence intensity (a.u.)
TATCCGATCCATGGCGTTCTCTTGAGTCCAGAGAGTATTTCGGAGTCACCTAGTGCAG	8460 fluorescence intensity (a.u.)
TGTTCGGTGGGCGAGGAGAGGAGTGGGTGGGAGTGGACTGCGGAGTCACCTAGTGCAG	8780 fluorescence intensity (a.u.)
ATATACATGTGATAGCTTCGTCTCAAGATACATTGTCCTACGGAGTCACCTAGTGCAG	9500 fluorescence intensity (a.u.)
GATTTTTCTTTACATGTTCTTTTTCATCGATCTTTTGAGACGGAGTCACCTAGTGCAG	9460 fluorescence intensity (a.u.)
GGGTGGGCGTGATGGAGTTGGGTCGGCCGGGGTGTCCGGTCGGAGTCACCTAGTGCAG	14500 fluorescence intensity (a.u.)
CCATCCACGCGACGCGGCACAACCTCCCGCGCCCAACACACGGAGTCACCTAGTGCAG	8760 fluorescence intensity (a.u.)
ACGTGTACGGCGCGGGGTGGAGGTGAGGGGTGGTGGGGCCCGGAGTCACCTAGTGCAG	18000 fluorescence intensity (a.u.)
CCTTGTTTGCTCGGTTTTTGTAAGTTGAGGGACGGGTCATCGGAGTCACCTAGTGCAG	18700 fluorescence intensity (a.u.)
TAATAAGTGAGACCAAATATTGATTGTGTAGTATATATTTCGGAGTCACCTAGTGCAG	8670 fluorescence intensity (a.u.)

Sequence	binding signal
TGTTTGACACCGTTGACTTTTTAGCACATGTTTGACCGTTCGGAGTCACCTAGTGCAG	38000 fluorescence intensity (a.u.)
TTTAAATAAAACGAATGGTCAAACGTTGATAAAAAGTCAACGGAGTCACCTAGTGCAG	13300 fluorescence intensity (a.u.)
AAATATTTGACGCCGTTGACTTTTTTAAATATGTTTAACCCGGAGTCACCTAGTGCAG	27200 fluorescence intensity (a.u.)
GAGAAGAGGAGAGAGAGTGAGAGTGGGCGACAATTTTATCCGGAGTCACCTAGTGCAG	64200 fluorescence intensity (a.u.)
GTACGACAGTAGTTGTTTTTCTCGCTTTTGATTTTGAGTCCGGAGTCACCTAGTGCAG	8560 fluorescence intensity (a.u.)
ATGATACTAGCGGAGCTCACTACTTACTATTAGTCAATGTCGGAGTCACCTAGTGCAG	8330 fluorescence intensity (a.u.)
GAGACACCGACGCGTCACACCACCACGTCCGTTTCCGTACCGGAGTCACCTAGTGCAG	8300 fluorescence intensity (a.u.)
GTGGGTGGGATCCAGGAAGATTTTAAGCTGACTGCTGCGGCGGAGTCACCTAGTGCAG	8510 fluorescence intensity (a.u.)
CAACCTCACCTACTTCCACTTCCTCGACACCAACGGCGTCCGGAGTCACCTAGTGCAG	9590 fluorescence intensity (a.u.)
TTGACTTTTTAAAATATGTTTGACCGTTCGTCTTATTCAACGGAGTCACCTAGTGCAG	8040 fluorescence intensity (a.u.)
CTTCGGTGTACTTTTTTCTTTTCTAGTTCCTGGTTCTAATCGGAGTCACCTAGTGCAG	18000 fluorescence intensity (a.u.)
TCATCCGCACCAACACCATTAGTTATATTACCCACACATCCGGAGTCACCTAGTGCAG	8520 fluorescence intensity (a.u.)
ATTTTATCCAACGTTTGACCATTCGTCTTATATAAAATATCGGAGTCACCTAGTGCAG	9960 fluorescence intensity (a.u.)
GGTCTCAGGTTGTCACTTTTCTATCCAGATTTATCGTAGTCGGAGTCACCTAGTGCAG	8110 fluorescence intensity (a.u.)
GTCGAGGCGGCGGCGGCGGGGCGCGGAGTGAGGTGGGTGCCGGAGTCACCTAGTGCAG	8640 fluorescence intensity (a.u.)
ATTGATATCAAACCGTTTCTTTTGTCATATTCGTCATTTCCGGAGTCACCTAGTGCAG	17700 fluorescence intensity (a.u.)
AGGAGAGGGGTTTACTCGGTTGAGGATTTTCTTGTTCTCACGGAGTCACCTAGTGCAG	8180 fluorescence intensity (a.u.)
GGGATGGGTAGGGGTGGGTTGTGCTGTATTATACTACACCCGGAGTCACCTAGTGCAG	19200 fluorescence intensity (a.u.)
CATCGCCCACGCCAATGTCGTCGCCGACGTCTCGCTGCCGCGGAGTCACCTAGTGCAG	8820 fluorescence intensity (a.u.)
CTCCGACGACCCCACCGTGCCCACCCCGACCGCCGTCTCGCGGAGTCACCTAGTGCAG	9650 fluorescence intensity (a.u.)
GCTTCGGCTCGGGGTGGGTTGGGTTGGGTTGGGTTCGATGCGGAGTCACCTAGTGCAG	32400 fluorescence intensity (a.u.)
